Compound activity as filed in PubChem BioAssay.
Sampled rows, rich in hits. Any-hit rate of the full collection: about 2.5%.
MEKK2wt PB1 HTS: modulators of MEK5 binding to wildtype MEKK2, primary screen, biochemical, multiplex bead flow cytometry, Alexa488-MEK5; Mitogen-activated protein kinase kinase kinase 2 (Homo sapiens), Q9Y2U5; Alexa488-MEK5 binding to MEKK2 WT; actives lie on both sides; binding response (% of control), % at 10 µM; hit rate 1.1% among 290,000; in the data active means binding response below about 67% or above about 130%
GRK2 aptamer HTS: compounds blocking aptamer binding on GRK2 – biochemical, human GRK2, bead flow cytometry, HTS, primary screen; FAM-aptamer displacement from GRK2; inhibition of aptamer binding, % at 10 µM; hit rate 0.59% among 330,000;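 active means inhibition of aptamer binding above 40%, roughly 3 SD of noise, on plates passing a quality check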;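 further: median bead fluorescence of bound FAM aptamer so fluorescent compounds give negative values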
Target sequence (P25098 whole entry, looked up): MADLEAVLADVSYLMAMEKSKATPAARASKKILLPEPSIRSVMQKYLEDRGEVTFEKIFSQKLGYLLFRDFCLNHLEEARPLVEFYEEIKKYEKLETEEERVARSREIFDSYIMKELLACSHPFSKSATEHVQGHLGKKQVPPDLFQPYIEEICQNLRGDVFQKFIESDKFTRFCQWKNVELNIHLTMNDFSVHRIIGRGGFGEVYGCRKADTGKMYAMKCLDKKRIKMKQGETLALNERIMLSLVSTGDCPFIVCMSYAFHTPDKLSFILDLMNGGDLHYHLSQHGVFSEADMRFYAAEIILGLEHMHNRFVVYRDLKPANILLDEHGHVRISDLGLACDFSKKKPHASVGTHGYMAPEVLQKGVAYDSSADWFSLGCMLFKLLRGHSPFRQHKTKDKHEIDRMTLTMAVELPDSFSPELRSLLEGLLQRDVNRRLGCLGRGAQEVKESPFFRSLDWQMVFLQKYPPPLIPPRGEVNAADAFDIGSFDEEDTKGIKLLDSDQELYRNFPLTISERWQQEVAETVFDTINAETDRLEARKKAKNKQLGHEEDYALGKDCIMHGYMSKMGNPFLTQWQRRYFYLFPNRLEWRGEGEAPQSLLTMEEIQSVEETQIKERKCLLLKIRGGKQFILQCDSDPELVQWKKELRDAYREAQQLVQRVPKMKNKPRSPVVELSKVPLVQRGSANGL
MEKK2 mut-MEK5: MEK5 binding signal on mutant MEKK2 PB1, primary screen, biochemical, multiplex bead flow cytometry, Alexa488-MEK5; Alexa488-MEK5 binding to MEKK2 mutant; percent response, % at 10 µM; hit rate 0.35% among 290,000; AID 1530, 2009; in the data active means percent response above about 24%, passing the limit was not always enough
MEKK3 PB1 HTS: modulators of MEKK3-MEK5 PB1 binding, primary screen, biochemical, wildtype MEKK3, multiplex bead flow cytometry, Alexa488-MEK5; hit rate 1.4% among 290,000; binding response (% of control), % at 10 µM; Mitogen-activated protein kinase kinase kinase 3 (Homo sapiens), Q99759; bead-based flow cytometry, Alexa488-MEK5 binding to MEKK3; actives lie on both sides; 0 = blocked by unlabeled MEK5, 100 = vehicle;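 active means binding response more than 3 SD above or below the average of its plate-row segment, actives on both sides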;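 further: Alexa488 bead fluorescence after subtracting the streptavidin-only scavenger bead signal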
GRK2 CP1: GRK2 aptamer-displacing inhibitors, retest, confirmation, biochemical, cherry pick 1, bead flow cytometry. hit rate 4% among 2,000. aptamer displacement, % at 10 µM. shares compounds with GRK2 aptamer HTS. bead-bound GRK2, FAM-aptamer displacement;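 active means aptamer displacement above 40%, near three times the noise of non-fluorescent compounds, on plates passing quality checks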;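 further: negative values mostly reflect intrinsic compound fluorescence rather than true enhancement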
Aptamer quench: quenches fluorescent RNA aptamer, GRK2 hit artifact; shares compounds with GRK2 aptamer HTS; Fluorescent RNA aptamer beads, quenching, flow cytometry; stronger effect = higher value; fluorescence change (kMESF span), kMESF (concentration not given with the values); 110 tested, under 10 active; AID 504521;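 active means compounds whose bead fluorescence drops by more than 37 kMESF across the dose range, marking them as dye quenchers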
FAM quench CP1: counter-screen for GRK2 aptamer inhibitors: fluorescent aptamer quenchers. shares compounds with GRK2 aptamer HTS. Carboxyfluorescein RNA aptamer on beads, flow cytometry quenching; stronger effect = lower value. fluorescence response (% of DMSO), % at 10 µM. 2,000 tested, under 10 active. AID 504580;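 active means compounds that quench the bead-bound fluorescent RNA probe, cutting fluorescence to under half of the solvent control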;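 further: counterscreen run without GRK2 so only probe quenching by compound is measured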
Large screens that a line does not name were inactive (follow-up assays come after a bar, where shown); [ ] = dose if it differs, or a comment.

O=C(Cc1ccccc1)Oc1ccc([N+](=O)[O-])cc1	none
Cc1ccc2c(c1)C1CN(C)CCC1N2C(=O)/C=C/c1ccc2c(c1)OCO2 (stereo not drawn)	GRK2 aptamer HTS 64 | GRK2 CP1 inactive | FAM quench CP1 inactive
CC1(C)OC(c2ccccc2)=C/C(=C/C=C2C(=O)NC(=S)NC2=O)O1	MEKK2wt PB1 HTS -5.0[inhibitor], GRK2 aptamer HTS 48, MEKK3 PB1 HTS 73[inhibitor] | GRK2 CP1 inactive | FAM quench CP1 inactive
CN1C2CCC1/C(=C/c1ccccn1)C(=O)/C2=C\c1ccccn1	GRK2 aptamer HTS 92 | GRK2 CP1 inactive | FAM quench CP1 inactive
Nc1ccc2ccc3cccc[n+]3c2c1	GRK2 aptamer HTS 52 | GRK2 CP1 inactive | FAM quench CP1 44
CC/C(=N\N1CCCCCC1)c1c(O)n(-c2ccccc2C)c(=O)[nH]c1=O	none
Cc1ccsc1C(=O)C1CCCN(Cc2cnc(N3CCOCC3)s2)C1 (stereo not drawn)	none | GRK2 CP1 inactive | FAM quench CP1 inactive
O=c1[nH]c(=S)n(-c2ccccc2)c(O)c1C=NCCN1CCNCC1	GRK2 aptamer HTS 89 | GRK2 CP1 inactive | FAM quench CP1 inactive
O=C(c1ccc(Br)cc1)C12CN3CN(CN(C3)C1)C2	none
COc1cc(/C=C/c2nc3ccccc3c(=O)n2-c2ccccc2O)ccc1O	GRK2 aptamer HTS 48 | GRK2 CP1 inactive | FAM quench CP1 inactive
Cc1ccc2c(c1)C1CN(C)CCC1N2C(=O)COc1ccc(S(=O)(=O)N2CCOCC2)cc1 (stereo not drawn)	none | GRK2 CP1 inactive | FAM quench CP1 inactive
COc1cc(C2SCC(=O)Nc3c2c(C)nn3-c2ccccc2)cc(OC)c1OC (stereo not drawn)	none
C[C@]12CCC3C(CC[C@H]4C[C@H](O)CC[C@]34C)C1CC(=O)[C@@H]2O (stereo partly drawn)	GRK2 aptamer HTS 100 (no result: MEKK2wt PB1 HTS, MEKK2 mut-MEK5, MEKK3 PB1 HTS) | GRK2 CP1 inactive | FAM quench CP1 inactive
Cc1ccsc1C(=O)C1CCCN(Cc2cnc(N(C)C)s2)C1 (stereo not drawn)	none
COC(=O)C1=C(c2cc3ccccc3o2)C[C@@H]2CC[C@H]1N2C	none (no result: MEKK2wt PB1 HTS, MEKK2 mut-MEK5, MEKK3 PB1 HTS)
Cc1ccc2c(c1)C1CN(C)CCC1N2C(=O)Cc1cccs1 (stereo not drawn)	none
Cn1ncnc2c(=O)n(C)c(=O)nc1-2	GRK2 aptamer HTS 61 | GRK2 CP1 73 | Aptamer quench inactive | FAM quench CP1 inactive
CCOc1ccc(N=Cc2c(O)n(CCc3ccc(OC)c(OC)c3)c(=O)[nH]c2=O)cc1	GRK2 aptamer HTS 100 | GRK2 CP1 inactive | FAM quench CP1 inactive
COc1cc(C)c(-c2nc(CN3C[C@@H]4C[C@@H](C3)c3cccc(=O)n3C4)c(C)o2)cc1C	none
O=c1[nH]c(=S)n(-c2cccc(Cl)c2)c(O)c1C=NCCN1CCNCC1	none
CCCN1CCC2(CC1)NC(CO)(CO)CO2	none
CCCCn1c(O)c(C=NCCCn2ccnc2)c(=O)[nH]c1=O	none
CN1/C(=C\C=C2C(=O)NC(=S)NC2=O)C(C)(C)c2ccccc21	none (no result: GRK2 aptamer HTS)
COc1ccc(C(=O)C23CN4CN(CN(C4)C2)C3)cc1	GRK2 aptamer HTS 43 | GRK2 CP1 inactive | FAM quench CP1 inactive
O=c1cccc2n1CC1CC2CN(c2nc(N3CCCCC3)nc(N3CCCCC3)n2)C1 (stereo not drawn)	none
CCN1CCC2(CC1)NC(CO)(CO)CO2	GRK2 aptamer HTS 48 | GRK2 CP1 inactive | FAM quench CP1 inactive
CCn1c(O)c(/C=N/NC(=O)c2ccccc2)c(=O)n(CC)c1=S	none
Cc1nn(-c2ccccc2)c2c1C(c1ccc3c(c1)OCO3)SCC(=O)N2 (stereo not drawn)	none | GRK2 CP1 inactive | FAM quench CP1 inactive
